Here are results for 6 compounds from ChEMBL document CHEMBL1961873, “Compounds: GSK PKIS; Assays: Nanosyn kinase panel” (2012).

The target in experiment [1] is T1, Tyrosine-protein kinase ITK/TSK (Homo sapiens) (UniProt Q08881).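 Also: values are mean percent inhibition of ITK from the GSK PKIS screen.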
T1 sequence (whole entry): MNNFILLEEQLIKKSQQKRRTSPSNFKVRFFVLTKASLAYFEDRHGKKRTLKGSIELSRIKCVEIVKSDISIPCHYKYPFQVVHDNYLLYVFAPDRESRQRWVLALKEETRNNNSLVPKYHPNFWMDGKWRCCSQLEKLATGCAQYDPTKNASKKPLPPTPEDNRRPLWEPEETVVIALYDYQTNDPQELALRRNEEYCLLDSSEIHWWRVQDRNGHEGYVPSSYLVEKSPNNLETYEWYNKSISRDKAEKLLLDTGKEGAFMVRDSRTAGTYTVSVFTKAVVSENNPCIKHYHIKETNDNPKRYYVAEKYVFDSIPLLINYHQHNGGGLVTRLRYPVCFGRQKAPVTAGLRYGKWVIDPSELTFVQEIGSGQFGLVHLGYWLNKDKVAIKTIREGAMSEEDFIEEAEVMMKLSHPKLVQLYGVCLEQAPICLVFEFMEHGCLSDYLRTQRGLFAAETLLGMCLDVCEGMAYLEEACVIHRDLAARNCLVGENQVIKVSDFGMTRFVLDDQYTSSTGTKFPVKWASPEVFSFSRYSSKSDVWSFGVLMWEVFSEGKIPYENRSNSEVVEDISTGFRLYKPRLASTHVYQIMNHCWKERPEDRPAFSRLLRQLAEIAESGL
To be noted: at 1 µM.

Experiment [2] addresses Tyrosine-protein kinase JAK1 (Homo sapiens) (UniProt P23458). To be noted: at 0.1 µM.
Experiment [3] shares this target. The conditions noted are these: at 1 µM.
Experiment [4] addresses Tyrosine-protein kinase JAK2 (Homo sapiens) (UniProt O60674). The conditions noted are these: at 0.1 µM.
For experiment [5] the target is unchanged. The conditions noted are these: at 1 µM.
The target in experiment [6] is T2, Tyrosine-protein kinase JAK3 (Homo sapiens) (UniProt P52333).
T2 sequence (whole entry): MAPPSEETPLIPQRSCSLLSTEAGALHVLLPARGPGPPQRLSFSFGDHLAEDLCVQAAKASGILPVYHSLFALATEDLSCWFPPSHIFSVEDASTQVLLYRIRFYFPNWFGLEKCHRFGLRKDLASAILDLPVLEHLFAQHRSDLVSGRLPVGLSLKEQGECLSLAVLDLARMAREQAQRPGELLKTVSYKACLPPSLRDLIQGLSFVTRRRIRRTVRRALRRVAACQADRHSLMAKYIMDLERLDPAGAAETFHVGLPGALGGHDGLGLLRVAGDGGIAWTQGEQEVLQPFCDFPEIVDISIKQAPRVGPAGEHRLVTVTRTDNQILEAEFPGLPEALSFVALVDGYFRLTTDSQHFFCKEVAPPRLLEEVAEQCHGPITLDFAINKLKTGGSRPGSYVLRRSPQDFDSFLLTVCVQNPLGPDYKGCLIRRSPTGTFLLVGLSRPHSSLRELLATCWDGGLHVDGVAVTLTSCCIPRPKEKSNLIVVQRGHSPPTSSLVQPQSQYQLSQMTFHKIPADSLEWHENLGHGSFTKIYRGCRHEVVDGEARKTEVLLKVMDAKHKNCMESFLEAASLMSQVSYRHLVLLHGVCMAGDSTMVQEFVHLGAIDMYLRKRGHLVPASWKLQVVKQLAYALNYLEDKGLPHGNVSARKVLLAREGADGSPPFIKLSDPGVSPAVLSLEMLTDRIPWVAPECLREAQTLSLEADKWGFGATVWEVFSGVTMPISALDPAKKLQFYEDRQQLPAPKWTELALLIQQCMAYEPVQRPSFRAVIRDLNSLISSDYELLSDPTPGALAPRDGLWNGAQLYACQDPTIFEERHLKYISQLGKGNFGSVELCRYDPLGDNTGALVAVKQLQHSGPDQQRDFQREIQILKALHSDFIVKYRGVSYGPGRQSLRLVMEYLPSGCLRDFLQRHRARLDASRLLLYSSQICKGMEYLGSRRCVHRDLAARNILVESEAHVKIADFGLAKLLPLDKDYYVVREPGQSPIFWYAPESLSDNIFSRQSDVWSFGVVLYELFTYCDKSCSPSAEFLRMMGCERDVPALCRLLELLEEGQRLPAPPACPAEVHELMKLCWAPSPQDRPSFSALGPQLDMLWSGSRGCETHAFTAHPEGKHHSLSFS
To be noted: at 0.1 µM.

For experiment [7], the target named is T2, Tyrosine-protein kinase JAK3 (Homo sapiens). To be noted: at 1 µM.
Experiment [8] has as its target Vascular endothelial growth factor receptor 2 (Homo sapiens) (UniProt P35968). To be noted: at 0.1 µM.
For experiment [9] the target is unchanged. To be noted: at 1 µM.
Experiment [10] concerns the target Mast/stem cell growth factor receptor Kit (Homo sapiens) (UniProt P10721). The conditions noted are these: at 0.1 µM.
Experiment [11] has the same target. To be noted: at 1 µM.
For experiment [12], the system named is Mast/stem cell growth factor receptor Kit (Homo sapiens), P10721 [D816V]. The conditions noted are these: at 0.1 µM.
The test system is the same in experiment [13]. The conditions noted are these: at 1 µM.
Experiment [14] concerns Mast/stem cell growth factor receptor Kit (Homo sapiens), P10721 [T670I]. The conditions noted are these: at 0.1 µM.
Experiment [15] has the same test system. The conditions noted are these: at 1 µM.
Experiment [16] concerns Mast/stem cell growth factor receptor Kit (Homo sapiens), P10721 [V560G]. The conditions noted are these: at 0.1 µM.
Experiment [17] shares this test system. To be noted: at 1 µM.
Experiment [18] concerns the target Tyrosine-protein kinase Lck (Homo sapiens) (UniProt P06239). To be noted: at 0.1 µM.
For experiment [19] the target is unchanged. To be noted: at 1 µM.
Experiment [20] has as its target Leukocyte tyrosine kinase receptor (Homo sapiens) (UniProt P29376). The conditions noted are these: at 0.1 µM.

Chain of Mast/stem cell growth factor receptor Kit (Homo sapiens), P10721 [D816V] (P10721 whole entry D816V): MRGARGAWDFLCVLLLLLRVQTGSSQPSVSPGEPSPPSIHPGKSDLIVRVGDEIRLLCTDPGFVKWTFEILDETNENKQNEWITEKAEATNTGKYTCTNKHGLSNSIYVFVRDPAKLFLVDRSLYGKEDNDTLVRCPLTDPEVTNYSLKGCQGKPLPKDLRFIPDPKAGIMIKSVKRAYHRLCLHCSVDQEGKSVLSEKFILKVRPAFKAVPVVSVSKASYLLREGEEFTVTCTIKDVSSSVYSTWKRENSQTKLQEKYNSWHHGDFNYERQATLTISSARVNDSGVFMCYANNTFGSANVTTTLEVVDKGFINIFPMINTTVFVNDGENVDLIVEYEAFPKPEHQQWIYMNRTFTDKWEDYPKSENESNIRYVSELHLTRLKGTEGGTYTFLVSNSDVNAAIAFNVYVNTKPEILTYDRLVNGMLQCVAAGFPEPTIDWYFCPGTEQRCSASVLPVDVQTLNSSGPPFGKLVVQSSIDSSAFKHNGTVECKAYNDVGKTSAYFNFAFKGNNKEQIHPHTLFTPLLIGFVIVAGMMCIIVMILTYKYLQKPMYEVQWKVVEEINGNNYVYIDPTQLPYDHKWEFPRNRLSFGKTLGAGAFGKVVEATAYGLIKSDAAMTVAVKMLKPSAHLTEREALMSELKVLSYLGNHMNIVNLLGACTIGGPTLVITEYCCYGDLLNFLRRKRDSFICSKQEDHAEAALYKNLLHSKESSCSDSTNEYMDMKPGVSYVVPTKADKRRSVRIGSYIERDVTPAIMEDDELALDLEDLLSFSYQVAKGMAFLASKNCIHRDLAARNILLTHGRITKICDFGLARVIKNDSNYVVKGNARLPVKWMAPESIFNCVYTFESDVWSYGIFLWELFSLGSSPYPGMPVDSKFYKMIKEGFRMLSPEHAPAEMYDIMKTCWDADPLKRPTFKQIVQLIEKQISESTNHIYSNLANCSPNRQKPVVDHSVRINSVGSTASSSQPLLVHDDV
Chain of Mast/stem cell growth factor receptor Kit (Homo sapiens) (P10721 whole entry): as the sequence (P10721 whole entry D816V) above, with V816D counted along it
Chain of Mast/stem cell growth factor receptor Kit (Homo sapiens), P10721 [T670I] (P10721 whole entry T670I): as the sequence (P10721 whole entry D816V) above, with T670I, V816D counted along it
Chain of Mast/stem cell growth factor receptor Kit (Homo sapiens), P10721 [V560G] (P10721 whole entry V560G): as the sequence (P10721 whole entry D816V) above, with V560G, V816D counted along it
Chain of Leukocyte tyrosine kinase receptor (Homo sapiens) (P29376 whole entry): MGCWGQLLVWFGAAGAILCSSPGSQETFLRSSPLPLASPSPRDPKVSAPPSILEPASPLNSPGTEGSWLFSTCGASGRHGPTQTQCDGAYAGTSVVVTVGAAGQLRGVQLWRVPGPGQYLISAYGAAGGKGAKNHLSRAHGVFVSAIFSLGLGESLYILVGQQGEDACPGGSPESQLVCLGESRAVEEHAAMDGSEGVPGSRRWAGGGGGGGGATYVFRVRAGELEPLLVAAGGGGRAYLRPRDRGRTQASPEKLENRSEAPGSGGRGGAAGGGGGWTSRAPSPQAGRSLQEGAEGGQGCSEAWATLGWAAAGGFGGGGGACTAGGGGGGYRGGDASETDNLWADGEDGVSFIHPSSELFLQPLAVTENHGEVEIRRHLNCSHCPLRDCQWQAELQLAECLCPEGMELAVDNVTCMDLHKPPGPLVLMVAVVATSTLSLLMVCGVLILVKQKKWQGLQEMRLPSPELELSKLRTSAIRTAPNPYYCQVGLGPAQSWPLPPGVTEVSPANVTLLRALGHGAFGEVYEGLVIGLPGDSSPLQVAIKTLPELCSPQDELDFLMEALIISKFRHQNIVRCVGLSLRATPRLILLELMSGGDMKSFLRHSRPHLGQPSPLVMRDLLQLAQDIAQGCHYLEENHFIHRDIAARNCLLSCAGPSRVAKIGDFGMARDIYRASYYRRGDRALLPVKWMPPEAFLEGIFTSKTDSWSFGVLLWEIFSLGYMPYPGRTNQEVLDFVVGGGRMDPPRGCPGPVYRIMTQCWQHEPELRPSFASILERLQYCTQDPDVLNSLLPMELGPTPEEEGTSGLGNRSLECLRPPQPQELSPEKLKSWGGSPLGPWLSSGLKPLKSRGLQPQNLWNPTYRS
Chain of Tyrosine-protein kinase JAK1 (Homo sapiens) (P23458 whole entry): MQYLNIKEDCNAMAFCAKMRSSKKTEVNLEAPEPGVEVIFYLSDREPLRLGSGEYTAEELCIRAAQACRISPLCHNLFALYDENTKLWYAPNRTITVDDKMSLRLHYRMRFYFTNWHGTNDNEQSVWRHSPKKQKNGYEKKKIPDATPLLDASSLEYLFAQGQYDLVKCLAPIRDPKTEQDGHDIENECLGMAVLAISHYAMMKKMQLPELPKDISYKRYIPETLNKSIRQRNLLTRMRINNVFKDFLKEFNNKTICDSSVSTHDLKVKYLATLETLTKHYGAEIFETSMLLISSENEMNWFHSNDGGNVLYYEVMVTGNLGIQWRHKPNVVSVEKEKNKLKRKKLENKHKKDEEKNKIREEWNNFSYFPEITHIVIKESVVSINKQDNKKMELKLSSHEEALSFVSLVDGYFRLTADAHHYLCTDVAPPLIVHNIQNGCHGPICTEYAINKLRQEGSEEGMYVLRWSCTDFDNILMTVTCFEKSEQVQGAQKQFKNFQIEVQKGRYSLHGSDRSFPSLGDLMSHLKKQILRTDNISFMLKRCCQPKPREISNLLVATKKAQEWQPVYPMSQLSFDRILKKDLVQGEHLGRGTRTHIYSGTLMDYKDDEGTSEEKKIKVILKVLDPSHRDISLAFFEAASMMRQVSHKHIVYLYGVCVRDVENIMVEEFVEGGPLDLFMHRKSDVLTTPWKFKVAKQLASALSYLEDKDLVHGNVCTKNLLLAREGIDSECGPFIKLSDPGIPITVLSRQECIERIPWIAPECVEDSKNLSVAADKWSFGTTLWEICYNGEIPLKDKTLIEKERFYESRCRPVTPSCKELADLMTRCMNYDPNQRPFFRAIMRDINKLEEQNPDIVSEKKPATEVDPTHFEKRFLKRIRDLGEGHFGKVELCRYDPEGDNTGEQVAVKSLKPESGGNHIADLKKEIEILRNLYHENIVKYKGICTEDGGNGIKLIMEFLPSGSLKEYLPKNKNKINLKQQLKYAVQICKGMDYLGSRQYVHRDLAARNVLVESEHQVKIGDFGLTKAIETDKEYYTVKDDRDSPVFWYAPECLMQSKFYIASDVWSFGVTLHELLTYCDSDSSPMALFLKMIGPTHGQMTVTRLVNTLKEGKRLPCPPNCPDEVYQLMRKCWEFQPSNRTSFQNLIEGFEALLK
Chain of Tyrosine-protein kinase JAK2 (Homo sapiens) (O60674 whole entry): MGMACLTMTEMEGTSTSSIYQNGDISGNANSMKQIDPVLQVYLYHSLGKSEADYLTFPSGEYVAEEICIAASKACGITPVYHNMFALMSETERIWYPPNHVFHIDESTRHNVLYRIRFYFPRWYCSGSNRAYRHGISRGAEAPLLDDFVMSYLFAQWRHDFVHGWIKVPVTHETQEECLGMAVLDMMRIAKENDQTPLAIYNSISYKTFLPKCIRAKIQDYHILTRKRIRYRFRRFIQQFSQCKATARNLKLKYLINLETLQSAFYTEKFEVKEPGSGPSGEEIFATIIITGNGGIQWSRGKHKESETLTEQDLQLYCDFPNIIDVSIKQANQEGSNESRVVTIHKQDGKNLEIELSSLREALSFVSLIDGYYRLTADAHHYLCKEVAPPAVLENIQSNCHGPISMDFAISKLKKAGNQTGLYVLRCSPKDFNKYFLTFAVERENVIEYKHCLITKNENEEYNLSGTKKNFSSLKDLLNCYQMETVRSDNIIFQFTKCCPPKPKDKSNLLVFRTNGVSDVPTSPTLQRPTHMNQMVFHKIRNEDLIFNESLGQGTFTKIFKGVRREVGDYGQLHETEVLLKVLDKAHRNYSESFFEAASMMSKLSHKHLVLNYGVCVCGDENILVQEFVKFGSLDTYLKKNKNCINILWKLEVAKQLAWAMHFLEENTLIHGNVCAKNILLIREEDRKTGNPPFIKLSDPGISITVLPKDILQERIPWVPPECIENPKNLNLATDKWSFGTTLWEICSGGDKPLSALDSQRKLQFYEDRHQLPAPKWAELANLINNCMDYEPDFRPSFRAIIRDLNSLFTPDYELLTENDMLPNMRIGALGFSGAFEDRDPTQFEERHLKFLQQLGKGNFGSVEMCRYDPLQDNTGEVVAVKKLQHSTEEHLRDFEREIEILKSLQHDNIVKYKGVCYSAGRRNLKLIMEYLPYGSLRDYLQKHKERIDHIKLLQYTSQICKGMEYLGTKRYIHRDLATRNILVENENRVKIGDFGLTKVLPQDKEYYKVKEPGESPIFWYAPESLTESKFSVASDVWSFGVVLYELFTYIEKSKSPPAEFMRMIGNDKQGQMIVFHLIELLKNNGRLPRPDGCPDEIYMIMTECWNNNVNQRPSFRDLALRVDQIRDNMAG
Chain of Tyrosine-protein kinase Lck (Homo sapiens) (P06239 2-509 limits assumed): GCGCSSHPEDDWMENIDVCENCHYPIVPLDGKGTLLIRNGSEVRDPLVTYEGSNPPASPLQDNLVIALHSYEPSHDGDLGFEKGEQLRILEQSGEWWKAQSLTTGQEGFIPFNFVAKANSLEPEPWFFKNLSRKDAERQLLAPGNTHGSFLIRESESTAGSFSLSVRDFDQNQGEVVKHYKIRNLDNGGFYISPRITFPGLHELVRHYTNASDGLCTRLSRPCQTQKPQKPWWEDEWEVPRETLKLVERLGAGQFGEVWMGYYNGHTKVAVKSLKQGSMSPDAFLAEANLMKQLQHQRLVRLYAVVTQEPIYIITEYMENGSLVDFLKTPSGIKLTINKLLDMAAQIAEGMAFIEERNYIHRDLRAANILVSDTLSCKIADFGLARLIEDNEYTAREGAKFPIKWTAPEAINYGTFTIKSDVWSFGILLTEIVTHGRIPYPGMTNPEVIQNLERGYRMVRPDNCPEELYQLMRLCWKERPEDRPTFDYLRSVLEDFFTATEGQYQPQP

Turning to `COc1cc(N2CCN(C(C)C)CC2)ccc1Nc1nc(Nc2cccc3ncccc23)c2cc[nH]c2n1`, the inhibition (commonly the change of the read-out against control, counted positive when it falls) in experiment [1] is 2.05%; in experiment [2], -1.68%; in experiment [3], -0.17%; in experiment [4], -0.12%; in experiment [5], 0.72%; in experiment [6], 1.35%. Further, the inhibition in experiment [7] was 1.57%; in [8] it was 1.96%; in experiment [9] it was 3.64%; in experiment [10], -0.77%; in [11], 2.29%; in experiment [12], -1.39%. Besides, the inhibition in experiment [13] was -2.2%; in [14], 0.28%; in experiment [15] it was 0.54%; in [16] it was 0.73%; in experiment [17], 6.87%; in [18], 0.42%. Also, the inhibition in experiment [19] was found to be 3.07%; in experiment [20], 34.7%.

`COc1ccccc1-c1cc(/C=C2\C(=O)Nc3ncc(Br)cc32)cc(Br)c1O`: the inhibition in experiment [1] is 3.95%; in experiment [2] it was 2.55%; in [3] it was 0.51%; in experiment [4], 1.66%; in experiment [5] it was 3.2%; in experiment [6] it was -0.19%. The inhibition turned out to be 5.39% in experiment [7]; 6.49% in experiment [8]; 8.56% in experiment [9]; 8.06% in [10]; 27.9% in experiment [11]; 4.84% in experiment [12]. Moreover, the inhibition in experiment [13] amounted to 1.87%; in [14], 3.92%; in [15], 3.21%; in [16], 1.58%; in experiment [17], 4.31%; in experiment [18] it was 2.46%. Moreover, the inhibition came to 8.22% in [19] and 3.94% in experiment [20].

With `CS(=O)(=O)Nc1ccc(-c2cc(-c3ccccc3)cc(C(N)=O)c2N)cc1`, the inhibition is 0.76% in experiment [1]; 0.16% in [2]; 2.62% in experiment [3]; 0.9% in experiment [4]; 3.86% in experiment [5]; -0.01% in experiment [6]. For the same compound, the inhibition in experiment [7] was 0.58%; in [8], 1.74%; in experiment [9] it was 4.53%; in experiment [10] it was 3.8%; in experiment [11], 21%; in experiment [12] it was -0.43%. The inhibition in [13] is -0.86%; in experiment [14] it was -1.07%; in [15] it was 4.26%; in [16], -0.45%; in experiment [17], -2.55%; in experiment [18] it was 1.3%. Also, the inhibition is 2.43% in [19] and 2.46% in [20].

On to `COc1ccc2ncn(-c3cc(O[C@H](C)c4ccccc4C(F)(F)F)c(C(N)=O)s3)c2c1`, for which the inhibition in experiment [1] was 1.39%; in [2] it was -0.98%; in experiment [3], 5.43%; in experiment [4] it was 1.01%; in experiment [5], -1.12%; in experiment [6], 0.5%. In addition, the inhibition in [7] is 6.44%; in experiment [8], 2.92%; in experiment [9], 14.1%; in experiment [10], -1.6%; in [11], 14.7%; in experiment [12] it was -1.17%. Besides, the inhibition came out at 2.71% in experiment [13]; 1.09% in [14]; 3.92% in experiment [15]; 0.71% in experiment [16]; 2.83% in experiment [17]; 0.65% in experiment [18]. Besides, the results for the inhibition in experiment [19] and in experiment [20] were 2.2% and 0.48%, respectively.

Take `COc1c(C(N)=O)cc(-c2ccc(Cl)cc2)cc1-c1ccc(S(N)(=O)=O)cc1`: the inhibition came out at 2.4% in experiment [1]; 1.1% in experiment [2]; 3.15% in [3]; 2.98% in experiment [4]; 3.05% in [5]; 0.08% in experiment [6]. Moreover, the inhibition was -0.75% in [7]; 6.96% in experiment [8]; 9.32% in experiment [9]; 6.94% in experiment [10]; 11.2% in [11]; 3.27% in experiment [12]. Moreover, the inhibition in [13] was 3.88%; in experiment [14], 1.48%; in [15] it was 2.82%; in [16] it was 1.14%; in experiment [17], -3.65%; in experiment [18], 3.23%. Moreover, the inhibition in experiment [19] worked out at 2.89%; in [20], 5.37%.

With `CC(C)c1ccc(-c2cc(-c3c[nH]nc3-c3ccccn3)ccn2)cc1`, the inhibition in experiment [1] is 1.69%; in [2] it was -1.37%; in [3], 1.1%; in experiment [4] it was 0.74%; in experiment [5] it was 0.23%; in [6] it was 0.23%. In addition, the inhibition in experiment [7] was 0.8%; in [8], 9.43%; in experiment [9], 32.4%; in experiment [10], 0.6%; in experiment [11], 2.85%; in [12], 0.06%. In addition, the inhibition in [13] is 3.83%; in experiment [14] it was 1.04%; in [15], 1.23%; in experiment [16], -0.59%; in experiment [17] it was 3.5%; in experiment [18], 1.31%. The inhibition in [19] was -0.13%; in experiment [20], 1.24%.
